Measurements published in PubChem BioAssay (NCI).
The panel holds about 79,000 compounds, 15% with a hit somewhere; the sample as a whole holds those more often. A number with no mark means an inactive call. Calls of active or inactive are those of the source. No stated cut-off is given here; in the data, active means growth inhibition above about 70%; inactive means the rest.

Experiments:
[1] = NCI Yeast Anticancer Drug Screen. Data for the rad50 strain (AID 155);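 further: 0% = growth of vehicle-only cultures of the same strain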; conditions: S. cerevisiae rad50 strain growth inhibition, hits give high values
In short: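 A DNA repair-deficient yeast mutant serves as the test organism; compound-induced growth inhibition is calculated against vehicle-treated cells.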

[2] = NCI Yeast Anticancer Drug Screen. Data for the mec2-1 strain (AID 157); conditions: S. cerevisiae mec2-1 strain, hits give high values
In short: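 Growth inhibition is read against vehicle-treated controls after compound exposure of the mec2-1 yeast strain, which is defective in DNA damage repair or cell cycle control.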

[3] = NCI Yeast Anticancer Drug Screen. Data for the sgs1 mgt1 strain (AID 161);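 further: 0% = growth of cultures given vehicle only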; conditions: S. cerevisiae sgs1 mgt1 strain, hits give high values
In short: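 Percent growth inhibition was derived by comparing compound-exposed mutant yeast with vehicle-exposed cultures. The strain carries alterations in DNA damage repair.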

[4] = NCI Yeast Anticancer Drug Screen. Data for the cln2 rad14 strain (AID 165);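 further: 0% = growth equal to vehicle treated cultures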; conditions: S. cerevisiae cln2 rad14 strain, hits give high values
In short: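 Growth inhibition, relative to vehicle-treated controls, is the read-out. The test organism is a yeast strain with defined genetic alterations, cln2 rad14.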

[5] = NCI Yeast Anticancer Drug Screen. Data for the bub3 strain (AID 167); conditions: S. cerevisiae bub3 mutant strain, hits give high values
In short: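 Inhibition values come from growth of compound-treated mutant yeast normalised to vehicle-treated controls.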

[6] = NCI Yeast Anticancer Drug Screen. Data for the mlh1 rad18 strain (AID 175); conditions: S. cerevisiae mlh1 rad18 strain growth inhibition, hits give high values
In short: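 Cells of a genetically altered yeast strain, deficient in DNA damage repair, were treated with compound. Their growth was then compared with that of vehicle-treated cultures to give inhibition.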

[7] = at 5.0 µM (retest, dose inferred, filed as 0.5)
[8] = at 50.0 µM (retest, dose inferred, filed as 5.0)

SMILES	growth inhibition [1, 7]	growth inhibition [1, 8]	growth inhibition ([1]; at 50.0 µM)	growth inhibition [2, 7]	growth inhibition [2, 8]	growth inhibition ([2]; at 50.0 µM)	growth inhibition [3, 7]	growth inhibition [3, 8]	growth inhibition ([3]; at 50.0 µM)	growth inhibition [4, 7]	growth inhibition [4, 8]	growth inhibition ([4]; at 50.0 µM)	growth inhibition [5, 7]	growth inhibition [5, 8]	growth inhibition ([5]; at 50.0 µM)	growth inhibition [6, 7]	growth inhibition [6, 8]	growth inhibition ([6]; at 50.0 µM)
CC(C)(C)S.[Hg]	68%	98% (active)	99.5% (active)	99% (active)	98% (active)	99.7% (active)	98% (active)	99% (active)	99.7% (active)	99% (active)	99% (active)	99.2% (active)	89% (active)	99% (active)	99.5% (active)	75% (active)	99% (active)	99.5% (active)
Cc1cc2c(cc1O)C(C)(C)CCC2(C)C	8%	70% (active)	-6.9%	-1%	77% (active)	97.2% (active)	1%	78% (active)	47.9%	9%	90% (active)	52.8%	0%	83% (active)	96.8% (active)	-2%	62%	97.3% (active)
CCCCCCCCN1CCN(CCCCCCCC)C2CCCCC21 (configuration not stated) (tested in a mixture with another compound)	12%	95% (active)	67.2%	4%	96% (active)	44.1%	25%	94% (active)	70.2% (active)	8%	71% (active)	56%	20%	99% (active)	71.5% (active)	18%	96% (active)	77% (active)
Cc1cc(CCN)c(C)c2c1oc1ccccc12	-9%	95% (active)	98.5% (active)	-7%	88% (active)	70.2% (active)	-7%	99% (active)	98.8% (active)	-5%	98% (active)	62.8%	-22%	96% (active)	93% (active)	-6%	98% (active)	98.6% (active)
COc1cc(C(=O)[O][Hg][CH2]C2CC(O)CC([CH2][Hg][O]C(=O)c3cc(OC)c(OC)c(OC)c3)O2)cc(OC)c1OC (configuration not stated)	97% (active)	98% (active)	99.3% (active)	98% (active)	99% (active)	99.6% (active)	99% (active)	99% (active)	99.6% (active)	95% (active)	96% (active)	98.5% (active)	97% (active)	99% (active)	99.1% (active)	99% (active)	99% (active)	98.7% (active)
CCN1CCC(O)(c2ccc(O)cc2)C(C(=O)c2ccc(O)cc2)C1 (configuration not stated)	-9%	-9%	72% (active)	-9%	8%	82.6% (active)	6%	13%	91.3% (active)	18%	21%	7.1%	-9%	19%	13.3%	1%	29%	86.7% (active)
C[C@]12CC[C@H](O)C[C@@H]1CC[C@@H]1[C@@H]2CC[C@]2(C)C(=O)/C(=C/O)C[C@@H]12	-1%	80% (active)	54.5%	-1%	68%	97.1% (active)	-1%	67%	87% (active)	-15%	30%	96.5% (active)	-4%	84% (active)	95.7% (active)	0%	61%	96.5% (active)
[O]=[Sb]([OH])([OH])[c]1ccc(NC2OC(CO)C(O)C(O)C2O)cc1 (configuration not stated)	0%	-6%	6.45%	0%	-2%	5.65%	-1%	-20%	-13.8%	0%	-12%	-0.2%	2%	-1%	91.8% (active)	1%	-3%	-10.4%
CCC[CH2][Sn]1([CH2]CCC)[O]CC(C)[O]1 (configuration not stated)	33%	95% (active)	86% (active)	30%	97% (active)	90% (active)	42%	68%	88.2% (active)	34%	64%	87.2% (active)	48%	97% (active)	88.3% (active)	53%	96% (active)	86.7% (active)
CC/C(=C/c1ccc(OC)cc1)[N+](=O)[O-]	80% (active)	99% (active)	99.2% (active)	35%	100% (active)	99.7% (active)	46%	99% (active)	99.5% (active)	20%	100% (active)	99% (active)	49%	99% (active)	99.3% (active)	40%	99% (active)	99.2% (active)
O=[N+]([O-])/C=C\C(Cl)(Cl)Cl	74% (active)	99% (active)	91.7% (active)	72% (active)	99% (active)	92.7% (active)	73% (active)	99% (active)	92.2% (active)	82% (active)	99% (active)	91.5% (active)	92% (active)	99% (active)	90.5% (active)	74% (active)	99% (active)	91.3% (active)
C=CCc1cc(Cl)ccc1OC(=O)N(C)C	5%	-2%	-7.75%	5%	-4%	3.45%	5%	-2%	-6.55%	6%	-1%	-19.3%	0%	-21%	-11.8%	0%	-1%	31.8%
CC(C)=N.[C-]#[O+].[C-]#[O+].[C-]#[O+].[C-]#[O+].[C-]#[O+].[W]	30%	34%	-7.35%	15%	35%	-2.45%	26%	34%	-11.8%	36%	31%	0.7%	36%	47%	64.5%	45%	43%	-13.1%
O=[N+]([O-])/C=C/c1c(Cl)cccc1Cl	99% (active)	99% (active)	99.2% (active)	100% (active)	100% (active)	99.2% (active)	99% (active)	99% (active)	99.3% (active)	99% (active)	99% (active)	98% (active)	100% (active)	99% (active)	99.3% (active)	99% (active)	99% (active)	99.2% (active)
C[C@@H](O)[C@H]1/C=C/C=C\C(=O)O[C@@H]2C[C@H]3O[C@@H]4[C@@H]5OC5(C)CCC4(COC(=O)[C@H]4O[C@]4(C)[C@@H](O)CO1)[C@]2(C)[C@]31CO1 (some centres not stated)	26%	95% (active)	91.4% (active)	24%	87% (active)	92.5% (active)	44%	96% (active)	92% (active)	42%	96% (active)	90.4% (active)	31%	93% (active)	91% (active)	28%	97% (active)	90.2% (active)
CC(=O)O[C@H]1CC[C@@]2(C)C(=CC[C@@H]3[C@@H]2CC[C@]2(C)C(=O)[C@@H](CN4CC4)C[C@@H]32)C1	2%	97% (active)	59.7%	7%	99% (active)	54%	22%	99% (active)	68.5%	5%	75% (active)	62.6%	6%	97% (active)	39%	4%	98% (active)	62%
CCC[CH2][Sn]1([CH2]CCC)[O]C(=O)c2ccc(C)cc2[O]1	79% (active)	99% (active)	98.8% (active)	84% (active)	99% (active)	99.3% (active)	85% (active)	98% (active)	99.2% (active)	76% (active)	98% (active)	98% (active)	84% (active)	98% (active)	98.7% (active)	82% (active)	97% (active)	98.8% (active)
C1=CC2CCC[N-]C2N1.C1=CC2CCC[N-]C2N1.[I][Pt+2][I] (configuration not stated)	4%	99% (active)	99% (active)	9%	99% (active)	99.5% (active)	10%	99% (active)	34.5%	21%	99% (active)	98.2% (active)	6%	99% (active)	99% (active)	23%	99% (active)	98.8% (active)
C[N+](C)(C)CC1CCCC(C[N+](C)(C)C)C1O (configuration not stated)	2%	65%	92.3% (active)	-3%	46%	43.4%	0%	81% (active)	76% (active)	-5%	39%	6.5%	-4%	70% (active)	67.7%	0%	80% (active)	95.2% (active)
